Results on 14 molecules are retold here after the supplement of paper PMC10105736.

A number with no mark means an inactive call.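 Rule for the calls: active = MAPPIT score above the 99th percentile of random reference set scores in the same batch; inactive = at or below it.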

Holding throughout (assay): MAPPIT interaction score (arbitrary units); higher = stronger binary interaction signal, active = hit call of the paper
One test concerns the target CG11275. As to conditions: MAPPIT configuration: N-N.
Another test concerns the target CG8159. Particulars: MAPPIT configuration: N-N; pair source set: Curagen_low_conf.
The target in a further test is CG11149. Particulars: pair source set: RRS.
For another test, the target named is CG14323. As to conditions: MAPPIT configuration: N-N; pair source set: RRS.
The next test has as its target CG34268. As to conditions: MAPPIT configuration: N-N; pair source set: RRS.
The target of a further test is CG11570. As to conditions: pair source set: RRS.
The target of a further test is MFS16. Particulars: MAPPIT configuration: N-N; pair source set: DPIM.
The next test deals with Tsp. As to conditions: MAPPIT configuration: N-N; pair source set: DPIM.
The target of another test is CG11961. Particulars: MAPPIT configuration: N-N; pair source set: Lit-BS-16.
The target of another test is CG12607. Particulars: MAPPIT configuration: N-N; pair source set: Lit-BS-16.
A further test deals with noc. Particulars: MAPPIT configuration: N-N; pair source set: Curagen_high_conf.
For the next test, the target named is CG10918. Particulars: MAPPIT configuration: N-N; pair source set: Finley_Y2H.
The target in a further test is CG11327. Particulars: MAPPIT configuration: N-C; pair source set: screen_3.
Another test concerns the target CG10841. Particulars: MAPPIT configuration: N-N; pair source set: screen_2.
In the next test the target is CG11596. Particulars: MAPPIT configuration: N-N; pair source set: Finley_Y2H.
Another test addresses CG11723. As to conditions: MAPPIT configuration: N-N; pair source set: screen_2.
Another test deals with CG31624. As to conditions: MAPPIT configuration: N-N; pair source set: screen_2.
In another test the target is CG11983. As to conditions: MAPPIT configuration: N-N; pair source set: screen_1.
A further test has as its target CG10874. As to conditions: MAPPIT configuration: N-N; pair source set: Lit-BS-16.
For another test, the target named is RpL38. Particulars: MAPPIT configuration: N-N; pair source set: Curagen_high_conf.
The target in the next test is bond. Particulars: MAPPIT configuration: N-N; pair source set: Curagen_low_conf.
Another test concerns the target CG12112. As to conditions: MAPPIT configuration: N-N; pair source set: RRS.
In a further test the target is CG11555. Particulars: MAPPIT configuration: N-N; pair source set: Curagen_high_conf.
The next test concerns the target CG5708. As to conditions: MAPPIT configuration: N-C; pair source set: screen_4.
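Note: HEK293T cells with Epo stimulation, STAT-responsive firefly luciferase reporter, fold induction versus unstimulated cells divided by the larger fold induction of two negative controls lacking either bait or prey.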

B1: Adf1 (protein)
chain: MHTLTAAIEMDKLDANLEQQFDLNLIEAVKLNPVIYDRSHYNYKHFVRKAQTWKQIAETLGVPEQKCTKRWKSLRDKFAREMKLCQESRWRYFKQMQFLVDSIRQYRESLLGKCANGSQSANQVADPSQQQQAQQQTVVDIFAQPFNGSATTSAQALTHPHEITVTSDAQLATAVGKDQKPYFYEPPLKRERSEEEHSDNMLNTIKIFQNNVSQAVSAEDQSFGMVVTDMLNTLGVRQKAEAKVHIIKYLTDMQLLAQHNKY
For the molecule B1, the MAPPIT interaction score with CG11275 (pair source set: screen_1) is 2.6 (active); with CG8159 it was -0.0528.

B2: wuho (protein)
chain: MCTTISFAEPEIVLGHGRRVLFVNPDDLQIFKEIELPPDLGLKGHTSQSQESCTAAAAASTATAASGQAPGGKEQQLANQPEEGGTSASASGLGCATSTSVQNVAYSPDGQLLAVTTSGKQKALLLYRSRPENARLLSARPLARASSALRFCSDSSSILVTDKTGDCYQYDCVEVEAPPRLLLGHLSVVYDILWSEDQQHIITCDRDDKIRVTNYPATFDIHSYCLGHREFVSGLALLTEQHIASASGDKTLRVWNYIQGKELLQHELPAPAVRLLVRQLEPEKVFQAAVLFYEHVDALGLYRLERSSDDTWSVTATQLVCAEAGSWSISNFTLTSDRIYITGAENERLSLRVYDIATGQPASSGVPEGWLKMVLDGLGANEEGAPPFIPEDLSVWFKKRFDNVSDYLERKKRRIEEQQQQKCG
Regarding B2, the MAPPIT interaction score was 0.206 with CG11149 (MAPPIT configuration: N-C), -0.175 with CG11149 (MAPPIT configuration: N-N), 0.00913 with CG14323 and 0.0545 with CG34268.

B3: mRpS24 (protein)
chain: MNFLKKLLPQVATEVQQLSRSGFHTSSVCCRVQSGRYRITTKRNRPLTYEMANPPHFIGHRKSWNSWNTSTMKDALRPSQTAIEDVFIRKFVTGTWHALVCSEVIIKRQHNTIRIAALIRQAITPRKMYFLIGYTEELLSYWMQCPVTLELQTVGDKKDVVFKYI
B3: the MAPPIT interaction score was 0.0908 with CG11570 (MAPPIT configuration: N-C), -0.09 with CG11570 (MAPPIT configuration: N-N), 0.186 with MFS16 and 0.192 with Tsp.

B4: Sod3 (protein)
chain: MMQYLVVSLALCATICSAAQTRNMPIQAIAYLIGPVQSDNTQVKGNVTFTQNDCGQNVHVRVQLEGLKEGKHGFHIHEKGDLTNGCISMGAHYNPDKVDHGGPDHEVRHVGDLGNLEANSTGIIDVTYTDQVITLTGKLGIIGRGVVVHELEDDLGLGNHTDSKKTGNAGGRIACGVIGIK
As for B4, the results for the MAPPIT interaction score with CG11961, in the test with CG12607 and with noc were -0.0996, 0.262 and 0.249, respectively.

B5: Fer2LCH (protein)
chain: MKFFVALALFACLGSLALAKDDEYCQNTVITACSTSAFSANSICNARFAGIDHIEPEIQSYINANLAKSYDYLLLATHFNSYQKNRPGFQKLYQGLSDRSFEDSIALIKQVTRRGGIVDFNTRHESSGSVSTKRGTLEVDELHSLALALDTEKQLATGATHVHSRATHATDAERDPELAHYFEENFLGKQAESVRKLSGYANDLAKLMKVPDPSLSVYLFDEYLQKQ
Consider B5, for which the MAPPIT interaction score in the test with CG10918 was 0.0432.

B6: Eh (protein)
chain: MNCKPLILCTFVAVAMCLVHFGNALPAISHYTHKRFDSMGGIDFVQVCLNNCVQCKTMLGDYFQGQTCALSCLKFKGKAIPDCEDIASIAPFLNALE
On to B6, for which the MAPPIT interaction score with CG11327 is 1.52.

B7: mxt (protein)
chain: MAHTHLGRAVKNIEAPRPLKTQSRSSLKNSYLVIEELIQLIDNVTVGLQSCNTTPESITLLLHNLRVHGPQLEAVSKDTLDRAFVVFRNASQDERLNITTRLKLLELIELRAKSWDNDDTIAYYKSKQQISNVELPSEYQYDAGVQPGAFSTSPTFGVSGGVGGVNDGAAAAAAAVFNAASAAAAAQAAAIAAVGTSNQQHMLLPPGEVIRNSGKFPKPTKIPGKTYCKDEVVIRNADSGKVMGIKGRRVHMIEELSETIISFQRVNPGAKERLVQITGPAEDKINYAKQLMEDTIRRNASPVRLEPAPAVGGSCSSLNSSNSDDAIVQPRTPTGSSLANRLSFNSAQNFMTATAAAQQISQQMHHQTHHLQHQQQQQVAAVAAAAAAAAHAQATAAAGKVLRPNQQLLMHSYSTNDASVGEYKFTVNVGQHLIKITGDCCELVRVAKLVLDDYFSSSEFLASIEAGAAFDGTSLVTTPSTPLPGAGPPQFWLPGTDSGIGLNCVVSSSANNNGEGDDEVFAEPSNGGSSTSNQNGLARSRRSHFSRKESTPETKGAREKGDLDDLAGTNSLKSNASRVSYDIEHLLYYSMSPHSWTLPTDWQKMQETAPSILRNKDLQDESQRFDGDKYLASIKTAAKRDIVAADEVETLDE
In the case of B7, the MAPPIT interaction score with CG10841 is 0.671.

B8: TfIIFbeta (protein)
chain: MSKEDKEKTQIIDKDLDLSNAGRGVWLVKVPKYIAQKWEKAPTNMDVGKLRINKTPGQKAQVSLSLTPAVLALDPEEKIPTEHILDVSQVTKQTLGVFSHMAPSDGKENSTTSAAQPDNEKLYMEGRIVQKLECRPIADNCYMKLKLESIRKASEPQRRVQPIDKIVQNFKPVKDHAHNIEYRERKKAEGKKARDDKNAVMDMLFHAFEKHQYYNIKDLVKITNQPISYLKEILKDVCDYNMKNPHKNMWELKKEYRHYKTEEKKEEEHKSGSSDSE
As for B8, in the test with CG11596, the MAPPIT interaction score was 0.174.

B9: su(sable) (protein)
chain: MSVALADEPLIDLEEDLEDGEIDDDEEDEQQSSKIQVQKKTFVGDDDVQFVGVEAKNQNDDEDVVYVGPSTDAVCLQNSNSTKSKKPRPLEDDHASSIELAIANALKKKGIEPPMPRMRSSNQDTSDQSLEGSGEGLATANPLLQSTRSSRRRKRKKEREREQKKDKEQQNRSRRDENDVSVVPGGVEDMDEYEMMNVRGGSPPPGGAAPPLSSCGQRFSGADWDMDDGSAATGAAGLGAGGGGGYNSHSSYDSYSDEETNGPGLMNQRRRTRRDNEKEHQRGVNNRKRRDRDRLEGGLAGSGSKRNRRDSGEGGGGGQEKMGGSNRVEPRKLELCKFYLMDCCAKRDKCSYMHKEFPCKYYYLGMDCYAGDDCLFYHGEPLSEQLRNVLLKHMETAPKEILGDFKRISRDIAIVQMTRRHEQLCDQLNRENTWNSIGCGLMGKRQDHQMQQQQQQLQHQQLQQQQEQQQTQQQAAADGGGCIPSLLDMVINPPLSENKRKSRWTEKMGAKAAAGAAGSSERDSTSPDAKPLPPHLDLANLSHVLSAENMAKLNKLGITNLEQMLQVPFGQLTEAGLTLVEIGEIQRKAEDAKPQTQAELESSTPPSKRETEANNSNSKSNGLIMVDYTQYLKDAHVSFSGNDPLDDDRDDDEQLIIDDGNDSTAEEDQQPKKAKAPPAATHESSTEEAPLPSVFDLPSFMNNMLGQGSSARQLLPASATSPNQENAHLPGGDQSTHKSAPIGGGTSTNVLGRILFGDKQSDPEARAAFYRDIIRNPFKAHSGDGDVDSSNENSNSNSHSLTPTPTPEPGSQSPKPEDHDQDMPELPVIAPALPPTTPSLYVRRSMYDFDPVKEQEHGRQELLTEEKEQYQRDTDMRLPFEPMKHYMPATEIDAAIFSHTPIRWQLHEVTIEESSYAQIRASALHKEQRELRDPRMRRILGLPETPDNSGPLGSVPIMGPSSFSVDNIARCATTIASPDLETAVRDSTPSSPPPSVVNLPSMSVPPPSMRVPPPNIQVEKPTVRTDPRRDPRRAVLQAPTKGASTANTTAPNASGGSKQISEIRSLLQVSNWYNNLGTNNKIMVNQQLALVFTELKKFHQLPNDAPKIFDVSFIVNNTTLQQIFAKLFIFVDDNGEVVQIPEEPNGNGAALGGGGDSGGGVGGGGGGGGVVLPNLSQPPPNLSQMLRLPPPNIRMLRMSGMMMQMGNVGPPFNQPPPRGGLMGMPPNGNGLNQGVGNLGGLGQLGINQGGGPVPNGNPFNPFGGNNGGGAGVMNNMNSMGNMGMGFNNFNNNGGRGGHFPGGGSGGNGNGNNRNQRGGNHRNRNI
For B9, the MAPPIT interaction score with CG11723 is 0.327; with CG31624, 1.52.

B10: Cdlc2 (protein)
chain: MSDRKAVIKNADMSEEMQQDAVDCATQALEKYNIEKDIAAFIKKEFDKKYNPTWHCIVGRNFGSYVTHETRHFIYFYLGQVAILLFKSG
B10: the MAPPIT interaction score in the test with CG11983 is 4.18 (active).

B11: gus (protein)
chain: MGQKISGGVKTVSRNDSQSTFKPIIPRELQADFVKPARIDILLDMPPASRDLQLKHSWNSEDRSLNIFVKEDDKLTFHRHPVAQSTDCIRGKVGLTKGLHIWEIYWPTRQRGTHAVVGVCTADAPLHSVGYQSLVGSTEQSWGWDLGRNKLYHDSKNCAGVTYPAILKNDEAFLVPDKFLVALDMDEGTLSFIVDQQYLGIAFRGLRGKKLYPIVSAVWGHCEITMRYIGGLDPEPLPLMDLCRRTIRQKIGRTNLEEHIQQLQLPLSMKTYLLYKNRR
As for B11, the values for the MAPPIT interaction score in the test with CG10874, in the test with RpL38 and with bond were 0.809, 0.363 and 0.0719, respectively.

B12: Lcp2 (protein)
chain: MFKFVMILAVVGVATALAPVSRSDDVHADVLSRSDDVRADGFDSSLHTSNGIEQAASGDAHGNIHGNFGWISPEGEHVEVKYVANENGYQPSGAWIPTPPPIPEAIARAVAWLESHPPAPEHPRHH
B12: the MAPPIT interaction score with CG11275 (pair source set: Curagen_high_conf) is 0.91.

B13: Edg78E (protein)
chain: MYKYLFCLALIGCACADNINKDAQIRSFQNDATDAEGNYQYAYETSNGIQIQEAGNANGARGAVAYVSPEGEHISLTYTADEEGYHPVGDHLPTPPPVPAYVLRALEYIRTHPPAPAQKEQQ
On to B13, for which, in the test with CG12112, the MAPPIT interaction score was 2.76 (active).

B14: PolE2 (protein)
chain: MDVDLLPLRKRITNTFKLCGFLIRSENSSYLAEQLLPFDAAERDKWLTVITENLQSQKLLTPHVERAALEKAINELNRVGLDEGETVFALIDAFTVPRFRYNQRIKKFELDTQPRQLLTAPRMKSDYMQQRYAMLLQKTLRHDLFAPAVIQDGVGAEAQAKKFKLQFAENLLATSAMKEAVVLGLLTQLKEGKFYVEDPTGCVQLDLTGARFHAGFFCEGCFVLAEGNYNNGVLKVDGLGFPPAEPANSSRAFFGTANTWGGESAKLLKYSAGLQELERTNTETTIVFLSDVRLDLPVVMEKLRQLFVGYDSCPPQAIVLMGPFTASTRNHHELRHHLDALGGLAAGCEQLKKQTDLILVPSSEDPTAPNILPRAPIPECLAAGLLKAWPRTQLATNPCRLQYCTQQIVVCRLDLMAKFCRNTLHFPEDTSQIEQHFARTIVCQGHLVPIHPIAMPVHWDYDPALWLYPLPDLIVMGDSCQSFSSSQHGCTVLNTGSFVKSKFAFKVYIPATRTIEDSEIPDELE
B14: the values for the MAPPIT interaction score with CG11555 and in the test with CG5708 were 0.14 and 1.19, respectively.
